Test [1] in a line: Viability qHTS for spleen associated tyrosine kinase inhibitor (SYKi) drug resistant MV4-11 cells (AID 1963824). Note: nearly all actives have a fitted effect of over 35% in size. A digest of the protocol: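 CellTiter-Glo luminescence, read 10 min after reagent addition, reports viability after a 72 hr compound exposure. Cells are an MV4-11 line made resistant to SYK inhibition, seeded at 500 per well onto compound-containing plates.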
(In general: In qHTS, concentration-response curves come from the screen itself.)

Test [2] is described as follows: Quantitative highthroughput screen to assess conditional lethalithy of NOMO1 cells grown in RPMI1640 with untreated serum (RPMI+s) (AID 1963876).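 For Viability: 100% = DMSO wells and 0% = empty wells without cells.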 Note: nearly all actives have a fitted effect of over 35% in size. A digest of the protocol:
(§1)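 Each medium arm—HPLM with 10% dialyzed FBS, or RPMI1640 with 5 mM glucose and 10% untreated or dialyzed FBS—was screened against an 11-point, 3-fold compound titration for 48 h at 37 °C, with CellTiter-Glo luminescence as endpoint.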

A short description of test [3]: Quantitative highthroughput screen to assess conditional lethalithy of NOMO1 cells grown in RPMI1640 with dialyzed fetal bovine serum (RPMI+ds) (AID 1963877).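 For Viability: series mostly up to about 46 µM; 100% = DMSO control wells and 0% = empty wells.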 Note: nearly all actives have a fitted effect of over 30% in size. A digest of the protocol:
as §1

Test [4] can be described thus: Quantitative highthroughput screen to assess conditional lethalithy of NOMO1 cells grown in Human Plasma-Like Medium with dialyzed fetal bovine serum (HPLM+ds) (AID 1963878).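 For Viability: 100% = DMSO wells and 0% = empty wells on each plate.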 Note: nearly all actives have a fitted effect of over 35% in size. The method in brief: as §1
A short description of test [5]: Quantitative highthroughput screen to assess conditional lethalithy of P12 Ichikawa cells grown in RPMI1640 with dialyzed fetal bovine serum (RPMI+ds) (AID 1963880).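 For Viability: 100% = DMSO wells and 0% = empty wells on each plate.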 Note: nearly all actives have a fitted effect of over 35% in size. As to conditions: Potency: P12-Ichikawa viability. The method in brief:
as §1

The nature of test [6]: Quantitative highthroughput screen to assess conditional lethalithy of P12 Ichikawa cells grown in RPMI1640 with untreated serum (RPMI+s) (AID 1963881).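 For Viability: series mostly up to about 46 µM; 100% = DMSO wells and 0% = empty wells without cells.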 Note: nearly all actives have a fitted effect of over 35% in size. The settings on record: Potency: viability. The method in brief:
as §1

Test [7] in a line: Quantitative highthroughput screen to assess conditional lethalithy of SEM cells grown in Human Plasma-Like Medium with dialyzed fetal bovine serum (HPLM+ds) (AID 1963882). For Viability: series mostly up to about 46 µM. Note: nearly all actives have a fitted effect of over 35% in size. A digest of the protocol: as §1
Test [8] in a line: Quantitative highthroughput screen to assess conditional lethalithy of SEM cells grown in RPMI1640 with unreated serum (RPMI+s) (AID 1963883).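 For Viability: 100% = DMSO wells and 0% = empty wells without cells.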 Note: nearly all actives have a fitted effect of over 35% in size. A digest of the protocol: as §1
The nature of test [9]: Quantitative highthroughput screen to assess conditional lethalithy of SEM cells grown in RPMI1640 with dialyzed fetal bovine serum (RPMI+ds) (AID 1963884).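 For Viability: series mostly up to about 46 µM; 100% = DMSO control wells and 0% = empty wells without cells.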 Note: nearly all actives have a fitted effect of over 35% in size. The method in brief:
as §1

Test [10] can be described thus: Cellular viability qHTS for adrenocortical cancer (ACC) cell line SW-13 (AID 1963989).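 For activity (max response): cells grown in serum-free medium with ITS supplement; % is set by controls: 0 for no effect and ±100 for the full control effect.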 Note: nearly all actives have a fitted effect of over 65% in size. As to conditions: SW-13 ACC cells viability, CellTiter-Glo, 48 h; activity (max response): stronger effect = lower value. The method in brief: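 SW-13 cells in ITS-supplemented serum-free DMEM were plated overnight, then exposed for 48 h at 37C to compound titrations (up to 46 uM final). Viability was read by CellTiter-Glo luminescence; four-parameter logistic fits gave IC50 and efficacy.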

The nature of test [11]: Quantitative highthroughput screen to assess conditional lethalithy of P12 Ichikawa cells grown in Human Plasma-Like Medium with dialyzed fetal bovine serum (HPLM+ds) (AID 1963879). For Viability: series mostly up to about 46 µM. Note: nearly all actives have a fitted effect of over 35% in size. As to conditions: Potency: viability. A digest of the protocol:
as §1

Test [12] in a line: Cellular viability qHTS for adrenocortical cancer (ACC) cell line NCI-H295R (AID 1963990).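 For activity change, negative = viability loss: 0% = DMSO only wells and -100% = full killing with cytotoxic reference compound.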 Note: nearly all actives have a fitted effect of over 60% in size. A digest of the protocol: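 Luminescent ATP read-out (CellTiter-Glo, 20 min RT) after 48 h drug exposure of NCI-H295R cells; a titration up to 46 uM final. Data normalized to doxorubicin (100% inhibition) and DMSO (0%); 4-parameter fit gives IC50, max response.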

Where “and” joins values, the source holds several entries; their conditions need not be identical. Equal entries are not always repeated. Inconclusive results are not listed. Some compounds were tested as several samples or in several runs, with calls that do not always agree. Calls of active or inactive are those of the source. Calls come from the whole dose curve; as a rule, active = well fitted curve in the direction sought with a large enough effect; inconclusive = small, poorly fitted or top-dose-only effect, or another doubt; inactive = no such curve, though single readings can be large; an effect the other way counts as inactive or inconclusive.
Potency is the fitted concentration of half-maximal effect.

With `CCOC(=O)N1CCC(=C2c3ccc(Cl)cc3CCc3cccnc32)CC1`, the Potency in test [1] is 8.41 µM (active); in test [9] it was 11.8 µM (active); in [10], 4.61 µM (active). Moreover, the Potency result in test [2], in test [3], in [4], in test [5], in [6] and in test [7] was “inactive” throughout. Further, the Potency entry in [8] is “inactive”.

Turning to `CC(C)(O)CCc1ccc(OCc2cc(-c3cccc(OC(F)F)c3)c3ncccc3c2)cc1`, the figures for the Potency in test [1] and in test [12] were 16.6 µM (active) and 25.1 µM (active), respectively. The Potency entry in [2], in [3], in test [4], in test [11], in [5] and in test [6] was “inactive” throughout. In addition, the Potency result in test [7], in [8] and in test [9] was “inactive” each time.

Turning to `CC(C)c1nn(-c2c(Cl)cccc2Cl)c2nc(Cc3ccc(OCCO)cc3)[nH]c(=O)c12`, the Potency in [1] was 0.0206 µM (active); in test [2], 0.118 µM (active); in test [3] it was 0.105 µM (active); in test [4], 0.118 µM (active); in test [11] it was 0.166 µM (active); in [5] it was 0.148 µM (active). Besides, the Potency in test [6] is 0.148 µM (active); in test [7], 0.105 µM (active); in test [9] it was 0.148 µM (active); in test [10] it was 0.0501 µM (active); in test [12], 0.1 µM (active).

Consider `CNc1nc(Nc2ccc(C(=O)N3CCOCC3)cc2OC)ncc1Cl`, for which, in [1], the Potency is 5.8 µM (active). The Potency result in [2], in test [3], in test [4], in test [11], in test [5] and in [6] was “inactive” each time. Besides, the Potency result in [12] is “inactive”. Moreover, in test [10], the activity (max response) is -6.87% (inactive).

Take `O=C(O)c1cc(O)c2c(c1)C(=O)c1cccc(O)c1C2=O`: the Potency in test [1] was 23.5 µM (active). Besides, the Potency entry in test [2], in test [3], in [4], in [11], in test [5] and in test [6] was “inactive” in each case. Also, the Potency result in test [7], in test [8] and in [12] was “inactive” throughout. In addition, the activity (max response) in test [10] was 1.15% (inactive).

For the compound `O=C(O)COCCN1CCN(C(c2ccccc2)c2ccc(Cl)cc2)CC1` (configuration not stated), the Potency entry in test [1], in test [2], in [3], in [4], in test [11] and in [5] was “inactive” throughout. Further, the Potency entry in test [6], in test [7], in test [8] and in test [12] was “inactive” each time. For the same compound, the activity (max response) in test [10] was 9.41% (inactive).

In the case of `COc1cccc(-c2cc(=O)c3ccccc3o2)c1N`, the Potency in test [1] is 18.4 µM (active). The Potency result in test [2], in test [3], in test [4], in [11], in test [5] and in test [6] was “inactive” in each case. In addition, the Potency entry in [7] and in test [12] was “inactive” each time. Further, the activity (max response) in [10] is 0.813% (inactive).

With `O=C(Nc1ccc(Oc2ccnc3[nH]ccc23)c(F)c1)c1cccn(-c2ccc(F)cc2)c1=O`, the values for the Potency in [1] and in test [7] were 0.0146 µM (active) and 8.33 µM (active), respectively. Besides, the Potency result in test [2], in test [3], in test [4], in test [11], in [5] and in [6] was “inactive” throughout. Besides, the Potency result in [12] was “inactive”.

Consider `CCCCCN(C)CCC(O)(P(=O)(O)O)P(=O)(O)O`, for which, in test [1], the viability, % of control is 78.4% [at 4.97 µM] (inactive). For the same compound, the Potency entry in test [2], in test [3], in test [4], in test [11], in [5] and in [6] was “inactive” in each case. Besides, the Potency result in test [9] was “inactive”. Besides, in test [10], the activity (max response) is -15.6% (inactive). Moreover, the activity change, negative = viability loss in [12] is -3.37% [at 3.81 µM] (inactive).

Consider `Cc1ccccc1C(=O)Nc1ccc(C(=O)N2CCCC(O)c3cc(Cl)ccc32)c(C)c1` (configuration not stated), for which the Potency in test [1] is 20.9 µM (active); in test [12], 16.4 µM (active). Besides, the Potency result in test [2], in [3], in [4], in test [11], in [5] and in test [6] was “inactive” throughout. Also, the Potency result in [7], in [8] and in test [9] was “inactive” each time.

Consider `CC(C)Oc1ccc2c(=O)c(-c3ccccc3)coc2c1`, for which the Potency in test [1] is 10.6 µM (active). Also, the Potency result in test [2], in [3], in [4], in [11], in [5] and in test [6] was “inactive” each time. Further, the Potency entry in test [7], in test [8] and in [12] was “inactive” throughout. In addition, the activity (max response) in test [10] is -5.36% (inactive) and 3.78% (inactive).

For the compound `O[C@@H](COc1cccc2ncccc12)CN1CCN(C2c3ccccc3[C@@H]3[C@H](c4ccccc42)C3(F)F)CC1` (some centres not stated), the Potency was 6.61 µM (active) and 9.2 µM (active) in [1]; 20.6 µM (active) in test [10]; 3.55 µM (active) in test [12]. Moreover, the Potency result in test [2], in test [3], in [4], in test [11], in [5] and in [6] was “inactive” throughout. Besides, the Potency entry in [7] and in [9] was “inactive” each time.

For `COc1ccc(-c2cc(=O)c3c(O)cc(O)cc3o2)cc1O`, the Potency in test [1] was 10.5 µM (active). Further, the Potency result in test [2], in test [3], in [4], in test [11], in [5] and in test [6] was “inactive” in each case. In addition, in test [12], the Potency result is “inactive”. In addition, in test [10], the activity (max response) is -29.6% (inactive).

Regarding `Cc1ccc(C)c(OCCCC(C)(C)C(=O)O)c1`, the Potency entry in [1] is “inactive and 14.8 µM (active)”. Also, the Potency result in [2], in [3], in test [4], in [11], in test [5] and in test [6] was “inactive” each time. Moreover, the Potency result in [7], in test [8], in test [9] and in test [12] was “inactive” each time. In addition, the activity (max response) in test [10] is 2.23% (inactive) and -5.29% (inactive).

Take `CCNC(=O)c1cc2c(-c3cc(OCCN4CCCC4)c(Cl)cc3Cl)nc(N)nc2s1`: the Potency was 0.162 µM (active) in test [1]; 3.72 µM (active) in [2]; 4.69 µM (active) in test [3]; 4.18 µM (active) in [4]; 2.96 µM (active) in test [7]; 2.35 µM (active) in test [9]. Further, the Potency in [10] was 1.6 µM (active); in [12], 2.54 µM (active).

In the case of `C[C@H](c1ccc(F)cc1CCCC(=O)O)N(c1cc(F)ccc1F)S(=O)(=O)c1ccc(Cl)cc1`, the Potency in test [1] was 18.6 µM (active). Further, the Potency entry in test [2], in test [3], in test [11], in test [5] and in [12] was “inactive” in each case. In test [10], the activity (max response) was -23.1% (inactive).

With `N#CC(c1ccc(Cl)cc1)c1c(Cl)cc(-n2ncc(=O)[nH]c2=O)cc1Cl` (configuration not stated), in [1], the Potency is 26.3 µM (active). Besides, the Potency entry in test [2], in test [3], in test [4], in test [6], in [7] and in test [8] was “inactive” each time.

Turning to `Cc1ccc(F)c(NC(=O)Nc2ccc(-c3cccc4[nH]nc(N)c34)cc2)c1`, the Potency in [1] was 0.0231 µM (active); in test [8], 10.5 µM (active); in [9] it was 5.9 µM (active); in [10], 22.4 µM (active). The Potency result in [2], in [3], in test [4], in test [5] and in test [6] was “inactive” each time.

(Values after PubChem BioAssay (NCATS).)
